This is an account of results in ChEMBL document CHEMBL3988442, “University of Dundee, Small-Polar-MMV Screening Library” (2021).

This assay relates to Trypanosoma brucei. Kind of assay: Trypanosoma brucei 72 hour study. In kind it is functional, organism-based. Set-up: scale not given: in the data most compounds retested in dose-response had high values.

In all, about 66,000 compounds went through this assay and about 960 (1.5%) showed an effect of 50% or more. This excerpt belongs to a sample that is enriched for strong results.

For the compound `Cc1cccc(OCc2nnc(SCC3CCCN(C)C3)o2)c1` (stereo not drawn), the “Percent Effect” value (30.3 µM, […]) is listed as -11.54%. For `Cc1nc(N(C)C)nc(C)c1NC(=O)c1ccccc1F`, the “Percent Effect” value (30 µM, 30.03 µM) is recorded as -23.68%. Regarding `Nc1cc(C(=O)N2CCC(Oc3cccc(C(F)(F)F)c3)CC2)ccn1`, for the setting “30.3 µM, […]”, the “Percent Effect” value is 19.92%. Take `Cc1nn(C(C)C)c(C)c1CN1CCN(C2CCCCC2)C(=O)C1.O=C(O)CC(O)(CC(=O)O)C(=O)O`: the “Percent Effect” value (30.3 µM, […]) is given as -4.336%. Turning to `Cc1cc(-c2cnc(NCc3ccccn3)nc2C(C)C)on1`, the “Percent Effect” value (30.3 µM, […]) is listed as 94.64%.

With `CN1CC2(CCN(Cc3cccnc3)CC2)c2cc(F)ccc21`, the “Percent Effect” value (30.3 µM, […]) is -24.44%.

Turning to `Cc1nc(CN2CCC3(CCN(c4cnn(C)c4)C3=O)C2)cs1.O=C(O)C(F)(F)F` (stereo not drawn), the “Percent Effect” value (30.3 µM, […]) is -7.553%.

Take `CCC(=O)Nc1ccc2c(ccn2CCOC)c1`: where the note is “30 µM, 30.03 µM”, the “Percent Effect” value stood at 30.95%. Turning to `Cc1ccc(CNCc2cccc3cccnc23)c(OC2CCOC2)c1` (stereo not drawn), the “Percent Effect” value (30 µM, 30.03 µM) came to 98.1%. Still for that read-out and setting: the figure for `CO[C@H]1CCN(c2ccc(C)nn2)[C@H]1Cc1cnn(C)c1` is 12.56%. As for `Fc1ccccc1CN(CCCn1ccnc1)CC1CCOC1.O=C(O)CC(O)(CC(=O)O)C(=O)O` (stereo not drawn), the “Percent Effect” value (30.3 µM, […]) is listed as -0.3397%. For the compound `Cc1cc(CCC(=O)O)nc(C2CCCN2c2ccnc(C)n2)n1` (stereo not drawn), the “Percent Effect” value (30.3 µM, […]) is 3.845%.

On to `Cl.Cl.c1cn(-c2cnc(C3CCNCC3)cn2)cn1`, for which the “Percent Effect” value (30.3 µM, […]) is reported as -23.68%. Same read-out and setting: the figure for `CC(C)(C)c1ccc(OCC(N)=O)c(CN2C[C@H]3C[C@H](O)C[C@H]3C2)c1` is -10.55%. Take `COc1ccc(C(=O)N2C[C@@H](NC(=O)N(C)C)[C@H](C(C)C)C2)c(OC)n1`: the “Percent Effect” value (30 µM, 30.03 µM) was -11.49%.

On to `Cc1nc(CN(C)C2CCN(Cc3nc4ccccc4n3C)C2)no1` (stereo not drawn), for which the “Percent Effect” value reads like this: (10 µM) -9.408%; (30.3 µM, […]) 44.6%. Take `Cc1nc(CN(C)C2CCN(Cc3nc4ccccc4s3)C2)no1` (stereo not drawn): the “Percent Effect” value (30 µM, 30.03 µM) is on record as 13.35%. Same read-out and setting: the figure for `Cc1nc(CN2CCCC(N(C)Cc3cscn3)C2)no1` (stereo not drawn) is 106.7%. As to `CN(Cc1cscn1)C1CCCN(Cc2noc(C3CC3)n2)C1` (stereo not drawn), for the setting “30 µM, 30.03 µM”, the “Percent Effect” value is given as -28.03%. On to `Cc1nc(CN(C)C2CCN(Cc3ccc4ccccc4n3)C2)no1` (stereo not drawn), for which, where the note is “30.3 µM, […]”, the “Percent Effect” value came out at 99.64%. On the same count and under the same terms, the figure for `Cc1cc(CN(C)C2CCCN(Cc3noc(C)n3)C2)no1` (stereo not drawn) is -25.02%; for `Cc1occc1C(=O)N1C[C@@H]2OCCN(c3ncccn3)[C@@H]2C1.O=C(O)C(F)(F)F` it is -9.285%. For the compound `O=C(NCc1ccc2c(c1)OCO2)c1ccc(N2CCCCCC2)nc1`, the “Percent Effect” value (30 µM, 30.03 µM) is reported as -3.476%. For `CNC(=O)N1CCC2(CC1)c1ncc(C)n1CCN2C.O=C(O)C(F)(F)F.O=C(O)C(F)(F)F`, the “Percent Effect” value (30.3 µM, […]) was 11.26%. As for `CCN(CC)S(=O)(=O)c1ccc(CNC(=O)N2CCCCCC2)cc1`, for the setting “30 µM, 30.03 µM”, the “Percent Effect” value is recorded as 27.66%.

Regarding `FC1(F)CCN(Cc2ccncc2)CC12CCN(c1cnccn1)C2.O=C(O)C(F)(F)F.O=C(O)C(F)(F)F.O=C(O)C(F)(F)F` (stereo not drawn), under “30.3 µM, […]”, the “Percent Effect” value is reported as 6.608%. Regarding `Cc1cc(-n2cccn2)ccc1CN1CCOCC(CN(C)C)C1` (stereo not drawn), the “Percent Effect” value (30.3 µM, […]) is given as -10.31%. For the compound `O=C(c1cc2cc(I)ccc2[nH]1)N1CCC(Nc2cccnn2)CC1`, the “Percent Effect” value (30.3 µM, […]) stood at 85.16%. `COCCN1C[C@H](OCc2csc(C)n2)[C@H]2COC[C@H]21.O=C(O)C(F)(F)F.O=C(O)C(F)(F)F`: the “Percent Effect” value (30 µM, 30.03 µM) was -14.33%. For the compound `CC(C)(C)c1ccc(CN2C[C@H]3C[C@H](O)C[C@H]3C2)c(OCC(N)=O)c1`, the “Percent Effect” value (30.3 µM, […]) is on record as -6.506%.

Take `c1ccc(N2CCC(c3ccncc3)CC2)cc1`: the “Percent Effect” value (30.3 µM, […]) is reported as 0.5256%.

As for `Fc1ccccc1CC1CCN(Cc2cscn2)CC1`, the “Percent Effect” value (30 µM, 30.03 µM) is -2.509%. On to `CC(C)CCN1C2(CCN(Cc3nccs3)C2)c2ccccc2S1(=O)=O.O=C(O)C(F)(F)F` (stereo not drawn), for which the “Percent Effect” value (30.3 µM, […]) is listed as 91.13%. Still for that read-out and setting: the figure for `Cc1nc(-c2ccc(F)cc2)cc(C2CCNCC2)n1` is -5.19%.

Turning to `CN(C)[C@@H]1CN(Cc2ccccn2)C[C@H]1c1cn(C)c2ccccc12.Cl`, the “Percent Effect” value (30.3 µM, […]) was 22.59%. On to `O=C1CN(C(=O)c2ccc(F)cc2)CC(O)CN1Cc1cccs1` (stereo not drawn), for which the “Percent Effect” value (30.3 µM, […]) is on record as 5.097%. The same measure, in the same setting: next, `CCOC(=O)N1CCc2ccccc2C12CCNCC2.Cl`: -45.47%. For `O=C(NCc1ccco1)[C@@H]1CCO[C@@H]2CCN(CC3CC3)C[C@@H]21.O=C(O)C(F)(F)F`, for the setting “30 µM, 30.03 µM”, the “Percent Effect” value is recorded as -21.92%.

As to `Cc1nccn1CCCn1cncc1-c1ccc2c(c1)CC(C)N2C.Cl` (stereo not drawn), where the note is “30.3 µM, […]”, the “Percent Effect” value is given as -10.42%. In the case of `Cc1cc(CN2CCC(c3nccn3C(C)C)CC2)ccc1F`, the “Percent Effect” value (30 µM, 30.03 µM) stood at -24.52%. Consider `COc1ccc(CN2CCC3(CC2)CCN(CC(C)C)C3=O)cc1.O=C(O)C(F)(F)F`, for which, for the setting “30.3 µM, […]”, the “Percent Effect” value was 0.8917%. Same read-out and setting: the figure for `Cc1cc(C(F)(F)F)nn1CC(C)C(=O)Nc1cccnc1` (stereo not drawn) is -4.531%; for `CO[C@H]1CCN(c2nnc(C)s2)C[C@@H]1Cc1cccc(C)c1.O=C(O)C(F)(F)F` it is 100.1%.

Consider `c1ccc(-c2nnc3sc(CCN4CCCC4)nn23)cc1`, for which, where the note is “30 µM, 30.03 µM”, the “Percent Effect” value was -48.79%. For `CC(C)C1CN(c2cccc(C#N)n2)CCCN1Cc1ccc(F)cc1` (stereo not drawn), where the note is “30.3 µM, […]”, the “Percent Effect” value came to 99.78%. Same read-out and setting: the figure for `Cc1cccc(CN2CCc3cc(C(=O)O)c(N(C)C)nc3CC2)n1.O=C(O)C(F)(F)F.O=C(O)C(F)(F)F` is -4.937%; for `CN1CC2(CCN(C(=O)c3cccnc3)CC2)c2cccc(F)c21.Cl` it is -15.84%.
